# Measured values reported in PubChem BioAssay.
# Values joined by “and” are separate entries in the source; they are usually repeats but may differ in a detail not shown here. Equal values may be shown once. Results filed as inconclusive are left out. Active and inactive are the calls of the source.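 The calls were made as follows, unless noted: active = normalized viability below 100% at a tested concentration; inactive = the rest.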
# Columns and labels:
# [1] = viability loss in pontine glioma line – cell-based, SU-DIPG-XXV, MIPE5.0, CellTiter-Glo, qHTS, dose response (AID 1347065; cut-off not given, nearly all actives have AC50 up to about 26 µM;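 also: cells exposed to compound for 48 hours before ATP readout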); settings: CellTiter-Glo ATP luminescence
# [2] = SU-DIPG-VI glioma cell viability, MIPE4.0 library, CellTiter-Glo luminescence, qHTS (AID 1347066; cut-off not given, nearly all actives have AC50 up to about 30 µM;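 also: cells exposed to compound for 48 hours before readout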); settings: CellTiter-Glo ATP luminescence
# [3] = JHH-DIPG-1 glioma cell viability, MIPE5.0 library, CellTiter-Glo luminescence, qHTS (AID 1347067; cut-off not given, nearly all actives have AC50 up to about 26 µM;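 also: cells exposed to compound for 48 hours before readout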); settings: JHH-DIPG-1 glioma viability, CellTiter-Glo ATP luminescence
# [4] = SU-DIPG-XXV glioma cell viability, MIPE5.0 library, qHTS (AID 1347068; cut-off not given, nearly all actives have IC50 up to about 30 µM)
# [5] = sensitizers of A549 cells to miR-34 induction, primary screen, imaging, A549 dox-inducible miR-34, nuclei and caspase counts (AID 1347080;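 active = compounds whose cell count with miR-34 switched on is under 0.7 times the count with it off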); settings: A549 miR-34 inducible, Hoechst nuclei count, 48 h
# [6] = modifiers of HSF1 nuclear foci, imaging, Selleck Cancer Library (AID 1347162; in the data active = plate-normalised HSF1 focus index below about 0.46); settings: human cells, at 10 µM; SSMD: measured here: HSF1 foci SSMD mean; cell count: measured here: cell number; plate-normalised HSF1 focus index: stronger effect = lower value
# [7] = survival rescue of mitochondrial mutant cells in low glucose, primary screen, MELAS cybrids, Rieske KO mouse fibroblasts, CellTiter-Glo (AID 1508586;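 active = mean z-score across replicates of 1.96 or higher in either the MELAS or the Rieske mutant cell line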;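 also: z relative to plate mean and SD of compound and empty wells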)
# [8] = ovarian cancer cell viability with rucaparib, profiling panel, oncology-focused library, rucaparib conditional (AID 1508598); settings: patient-derived ovarian cancer cells, CellTiter-Glo viability, 144 h, stronger effect = lower value
# [9] = target: NAD(+) hydrolase SARM1 (Homo sapiens) (UniProt Q6SZW1); assay: SARM1 TIR NADase inhibitors, cell lysate, NAD-Glo luminescence (AID 1508614;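 active = compound whose remaining NAD level is above about 45 nM, limit read from the data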;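 also: higher remaining NAD means stronger inhibition of SARM1 NADase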); settings: SAM-TIR HEK293T lysate NADase, at 1 µM, stronger effect = higher value
# [10] = viability rescue of complex I mutant cybrids, primary screen, cell-based, galactose medium, ATP luminescence (AID 1645843;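 active = z-score of at least 1.8 in each of two replicates, scored against plate mean and spread of sample wells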;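 also: positive z means more ATP and so rescue of galactose-driven cybrid death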); settings: complex I mutant cybrid cells, 72 h, stronger effect = higher value
# NAD(+) hydrolase SARM1 (Homo sapiens), sequence (Q6SZW1 whole entry, looked up): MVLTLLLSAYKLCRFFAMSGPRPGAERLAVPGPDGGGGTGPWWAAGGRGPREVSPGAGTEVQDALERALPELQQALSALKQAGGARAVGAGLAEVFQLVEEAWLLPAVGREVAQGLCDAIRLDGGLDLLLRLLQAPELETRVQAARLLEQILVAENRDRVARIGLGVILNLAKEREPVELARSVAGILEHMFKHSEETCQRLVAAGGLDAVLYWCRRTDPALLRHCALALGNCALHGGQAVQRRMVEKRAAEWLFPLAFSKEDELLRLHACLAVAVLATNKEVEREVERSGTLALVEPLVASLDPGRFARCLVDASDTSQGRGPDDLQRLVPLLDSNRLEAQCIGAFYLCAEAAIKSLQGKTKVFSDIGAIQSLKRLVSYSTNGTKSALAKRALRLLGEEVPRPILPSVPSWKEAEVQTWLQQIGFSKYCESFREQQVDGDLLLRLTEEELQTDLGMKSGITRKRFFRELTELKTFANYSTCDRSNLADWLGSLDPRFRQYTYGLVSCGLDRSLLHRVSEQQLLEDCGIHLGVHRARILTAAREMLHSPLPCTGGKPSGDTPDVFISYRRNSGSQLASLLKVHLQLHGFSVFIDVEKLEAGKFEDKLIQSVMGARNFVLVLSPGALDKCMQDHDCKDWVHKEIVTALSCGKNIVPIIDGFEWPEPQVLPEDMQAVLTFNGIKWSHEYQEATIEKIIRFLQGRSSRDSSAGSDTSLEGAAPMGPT
smiles,measurement,setting,value
CC(C)(C#N)c1cc(Cn2cncn2)cc(C(C)(C)C#N)c1,outcome,[1],inactive
same,outcome,[2],inactive
same,outcome,[3],inactive
same,outcome,[4],inactive
same,fold change,"[5]; stronger effect = lower value, cell number ratio, induced over uninduced",0.875 (inactive) and 0.939 (inactive) and 0.952 (inactive)
same,fold change,[5]; measured here: relative caspase fold change +Dox/-Dox,1 and 1.14
same,cell count,"[5]; measured here: total cells with miR-34 induction, stronger effect = lower value",8530 and 7350 and 9720
same,cell count,[5]; measured here: total cells without miR-34 induction,9750 and 7820 and 10200
same,SSMD,[6],1.85
same,cell count,[6],7640
same,plate-normalised HSF1 focus index,[6],1.07 (inactive)
same,z-score,"[7]; MELAS cybrid survival, CellTiter-Glo 48 h, stronger effect = higher value",-0.386 (inactive) and -0.452 (inactive) and -0.582 (inactive)
same,z-score,"[7]; Rieske KO mouse fibroblast survival, CellTiter-Glo 72 h",0.599 and -0.518 and -0.151
same,viability,"[8]; at 0.000305 µM, OCI-C5x cells, with rucaparib 10 µM, 100% = cells with rucaparib alone",109% (inactive)
same,viability,"[8]; at 0.000305 µM, OCI-C5x cells, without rucaparib",102% (inactive)
same,viability,"[8]; at 0.000305 µM, OCI-P5x cells, with rucaparib 20 µM, 100% = cells with rucaparib alone",98.5% (active)
same,viability,"[8]; at 0.000305 µM, OCI-P5x cells, without rucaparib",90.6% (active)
same,viability,"[8]; at 0.00122 µM, OCI-C5x cells, with rucaparib 10 µM, 100% = cells with rucaparib alone",107% (inactive)
same,viability,"[8]; at 0.00122 µM, OCI-C5x cells, without rucaparib",98.9% (active)
same,viability,"[8]; at 0.00122 µM, OCI-P5x cells, with rucaparib 20 µM, 100% = cells with rucaparib alone",102% (inactive)
same,viability,"[8]; at 0.00122 µM, OCI-P5x cells, without rucaparib",95.3% (active)
same,viability,"[8]; at 0.00488 µM, OCI-C5x cells, with rucaparib 10 µM, 100% = cells with rucaparib alone",115% (inactive)
same,viability,"[8]; at 0.00488 µM, OCI-C5x cells, without rucaparib",107% (inactive)
same,viability,"[8]; at 0.00488 µM, OCI-P5x cells, with rucaparib 20 µM, 100% = cells with rucaparib alone",104% (inactive)
same,viability,"[8]; at 0.00488 µM, OCI-P5x cells, without rucaparib",100% (inactive)
same,viability,"[8]; at 0.0195 µM, OCI-C5x cells, with rucaparib 10 µM, 100% = cells with rucaparib alone",113% (inactive)
same,viability,"[8]; at 0.0195 µM, OCI-C5x cells, without rucaparib",107% (inactive)
same,viability,"[8]; at 0.0195 µM, OCI-P5x cells, with rucaparib 20 µM, 100% = cells with rucaparib alone",110% (inactive)
same,viability,"[8]; at 0.0195 µM, OCI-P5x cells, without rucaparib",104% (inactive)
same,viability,"[8]; at 0.0781 µM, OCI-C5x cells, with rucaparib 10 µM, 100% = cells with rucaparib alone",105% (inactive)
same,viability,"[8]; at 0.0781 µM, OCI-C5x cells, without rucaparib",109% (inactive)
same,viability,"[8]; at 0.0781 µM, OCI-P5x cells, with rucaparib 20 µM, 100% = cells with rucaparib alone",108% (inactive)
same,viability,"[8]; at 0.0781 µM, OCI-P5x cells, without rucaparib",109% (inactive)
same,viability,"[8]; at 0.313 µM, OCI-C5x cells, with rucaparib 10 µM, 100% = cells with rucaparib alone",103% (inactive)
same,viability,"[8]; at 0.313 µM, OCI-C5x cells, without rucaparib",108% (inactive)
same,viability,"[8]; at 0.313 µM, OCI-P5x cells, with rucaparib 20 µM, 100% = cells with rucaparib alone",112% (inactive)
same,viability,"[8]; at 0.313 µM, OCI-P5x cells, without rucaparib",113% (inactive)
same,viability,"[8]; at 1.25 µM, OCI-C5x cells, with rucaparib 10 µM, 100% = cells with rucaparib alone",115% (inactive)
same,viability,"[8]; at 1.25 µM, OCI-C5x cells, without rucaparib",115% (inactive)
same,viability,"[8]; at 1.25 µM, OCI-P5x cells, with rucaparib 20 µM, 100% = cells with rucaparib alone",111% (inactive)
same,viability,"[8]; at 1.25 µM, OCI-P5x cells, without rucaparib",112% (inactive)
same,viability,"[8]; at 5 µM, OCI-C5x cells, with rucaparib 10 µM, 100% = cells with rucaparib alone",130% (inactive)
same,viability,"[8]; at 5 µM, OCI-C5x cells, without rucaparib",115% (inactive)
same,viability,"[8]; at 5 µM, OCI-P5x cells, with rucaparib 20 µM, 100% = cells with rucaparib alone",115% (inactive)
same,viability,"[8]; at 5 µM, OCI-P5x cells, without rucaparib",109% (inactive)
same,remaining NAD,[9],10 nM (inactive)
same,z-score,[10],0.695 (inactive) and 0.735 (inactive)
